The entries come from a sample that favours hits as a whole.
LmPK inhibitor: qHTS Assay for Inhibitors of Leishmania Mexicana Pyruvate Kinase (LmPK) | 0.37% of 290,000 active | purified LmPK, Kinase-Glo ATP luminescence, 1 h | Q27686 | AID 1721, 2009 | Potency, µM (doses to about 57.5 µM), for inactives: at the highest dose activity change, negative = inhibition, hits mostly inhibitors; further: potency means the concentration at half of the fitted maximal effect; on the % scale 0 is the no-effect control and ±100 the full control effect
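In 50 mM imidazole pH 7.2 with 7 mM MgCl2, LmPK (0.1 nM) turned over PEP (0.5 mM) and ADP (0.1 mM) for 1 h at room temperature. Luciferase read-out of ATP.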
FBPA Giardia inh: qHTS Assay for Inhibitors of Fructose-1,6-bisphosphate Aldolase from Giardia Lamblia; 0.71% of 290,000 active; Potency, µM (top dose mostly 59.6 µM), for the others: at the highest dose activity, negative = inhibition, actives largely listed as inhibitors; AID 2451, 2010; purified Giardia FBPA; A8B2U2; further: potency means the concentration at half of the fitted maximal effect; on the % scale 0 is the no-effect control and ±100 the full control effect; nearly all actives have a fitted effect of over 55% in size
Target sequence (A8B2U2 whole entry, looked up): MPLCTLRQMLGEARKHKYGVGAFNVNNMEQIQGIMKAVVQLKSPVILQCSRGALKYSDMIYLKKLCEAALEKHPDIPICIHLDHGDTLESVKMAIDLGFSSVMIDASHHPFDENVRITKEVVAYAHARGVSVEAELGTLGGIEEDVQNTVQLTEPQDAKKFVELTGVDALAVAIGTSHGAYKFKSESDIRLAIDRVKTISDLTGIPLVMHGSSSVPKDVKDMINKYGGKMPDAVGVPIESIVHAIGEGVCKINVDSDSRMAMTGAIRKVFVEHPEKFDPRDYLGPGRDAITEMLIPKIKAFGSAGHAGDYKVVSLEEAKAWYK
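40 nM FBPA preincubated 10 min at RT with compound (up to 57.5 uM final), then substrate plus GAPDH/TPI/NAD/arsenate coupling and diaphorase/resazurin added. Fluorescence read after 20 min at RT, 525/598 nm.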
TbPYK inhibitor: qHTS of Trypanosoma Brucei Inhibitors; TbPYK enzyme, Kinase-Glo Plus ATP luminescence, 45 min; pyruvate kinase (Trypanosoma brucei), Q57TT1; Potency, µM (doses to about 76.8 µM), without a hit: top-dose activity, negative = inhibition, actives largely listed as inhibitors; 0.12% of 410,000 active; further: potency means the concentration at half of the fitted maximal effect; on the % scale 0 is the no-effect control and ±100 the full control effect; nearly all actives have a fitted effect of over 50% in size
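In this concentration-response screen, enzyme-free wells defined baseline while DMSO plates tracked drift. Each reaction combined TbPYK, substrate, compound and 130 uM ADP for 45 min at room temperature. Kinase-Glo Plus luminescence gave the signal.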
Sm TGR block: qHTS Assay for the Inhibitors of Schistosoma Mansoni Peroxiredoxins | purified TGR, DTNB reduction, TNB absorbance 405 nm | Potency, µM (doses to about 114 µM), for inactives: at the highest dose activity change, negative = inhibition, actives largely listed as inhibitors | 3% of 360,000 active; further: potency means the concentration at half of the fitted maximal effect; on the % scale 0 is the no-effect control and ±100 the full control effect; nearly all actives have a fitted effect of over 60% in size
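First, TGR (20 nM dispensed) and NADPH were mixed with compound. Second, a 15 min room-temperature incubation followed. Third, further NADPH and then DTNB were added to start the reaction. Finally, TNB absorbance was monitored kinetically.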
CHX counter: Cycloheximide Counterscreen for Small Molecule Inhibitors of Shiga Toxin; cell reporter, cycloheximide protein synthesis inhibition counterscreen; max response, %; 12% of 300,000 active; AID 2314, 2010; in the data active means max response mostly above about 13%, no sharp cut-off; inactive means mostly below about 14%; further: read at 38.3 µM for the half of the compounds with a filed dose; 0% is about no effect
Shiga inhibitor: A qHTS for Small Molecule Inhibitors of Shiga Toxin; inhibition, % at 38.7 µM; 9.2% of 290,000 active; Vero cells, Shiga toxin protein synthesis inhibition reporter; AID 2315, 2010; in the data active means inhibition mostly above about 28%, no sharp cut-off; inactive means mostly below about 43%; further: 0% is about no effect
An asterisk follows results filed as active; [ ] = another dose, or the depositor's remark. Unless noted, the call rests on the fitted dose curve; in most records, active means well fitted curve in the direction sought with a large enough effect; inconclusive means small, poorly fitted or top-dose-only effect, or another doubt; inactive means no such curve, though single readings can be large; an effect the other way counts as inactive or inconclusive.

O=C(Nc1ccccn1)c1ccc(NC(=O)c2ccco2)cc1 was read as LmPK inhibitor -24%, FBPA Giardia inh -3%, TbPYK inhibitor -11%, Sm TGR block 14%, CHX counter 40* and Shiga inhibitor 71*.
For CC(C)N(Cc1nccn1C)C(=O)c1ccc2oc(CCCc3ccccc3)nc2c1 the results were LmPK inhibitor -11%, TbPYK inhibitor 2%, Sm TGR block -3%, CHX counter 4 and Shiga inhibitor -8.
`COc1cccc2c1OCC/C2=N\NC(=O)COc1ccc(C)cc1` gave LmPK inhibitor 1%, FBPA Giardia inh 0%, TbPYK inhibitor -10%, Sm TGR block 23%, CHX counter 16 and Shiga inhibitor 24*.
`CCOc1ccc(Nc2oc(-c3ccc(COc4ccccc4C)o3)nc2C#N)cc1` gave TbPYK inhibitor 5% and Sm TGR block 1%.
COc1ccc(CCNC(=O)Cn2c(=O)cc(C(F)(F)F)c3c(C)nn(C)c32)cc1OC was read as TbPYK inhibitor 4% and Sm TGR block 1%.
C=C(C)Cn1c(SCC(=O)c2ccc(OC)cc2)nc2sc3c(c2c1=O)CCCC3 was read as TbPYK inhibitor 9% and Sm TGR block -6%.
`CC(C)OC(=O)c1sc2nc(-c3ccccc3)ccc2c1N` gave LmPK inhibitor 0%, FBPA Giardia inh -4%, TbPYK inhibitor -7%, Sm TGR block 15%, CHX counter 66* and Shiga inhibitor 144*.
For Cc1nn(-c2ccccc2)c(C)c1C(=O)NCCc1ccccc1 the results were LmPK inhibitor 0%, FBPA Giardia inh -2%, TbPYK inhibitor 1%, Sm TGR block 3%, CHX counter 33* and Shiga inhibitor 74*.
For CCC1CN(C(=O)C2CCN(S(=O)(=O)c3c(C)noc3/C=C/c3ccc(C)cc3)CC2)c2cc(C)ccc2O1 (stereo not drawn) the results were TbPYK inhibitor -2% and Sm TGR block 3%.
O=C(COC(=O)c1ccccc1[N+](=O)[O-])NCCCc1ccccc1 was read as LmPK inhibitor -7%, FBPA Giardia inh 6%, TbPYK inhibitor 2%, Sm TGR block 8%, CHX counter 38* and Shiga inhibitor 70*.
For CC(C)c1nnc(NC(=O)c2nc(S(=O)(=O)Cc3ccc(F)cc3)ncc2Cl)s1 the results were LmPK inhibitor 7%, TbPYK inhibitor -4%, Sm TGR block 25µM*, CHX counter 59* and Shiga inhibitor 98*.
Screening Cn1c(SCc2ccccc2F)nc2cccnc21 returned LmPK inhibitor -29%, FBPA Giardia inh -8%, TbPYK inhibitor -2%, Sm TGR block 8%, CHX counter 28* and Shiga inhibitor 117*.
`COc1ccc(Nc2oc(COc3ccc(Cl)cc3)nc2C#N)cc1` gave LmPK inhibitor 1%, FBPA Giardia inh -11%, TbPYK inhibitor 3%, Sm TGR block -33%, CHX counter 2 and Shiga inhibitor -3.
`Cc1nn2c(=O)[nH]cnc2c1Cl` gave TbPYK inhibitor 4%.
Screening COc1cc(Br)c(/C=C(\C#N)c2nc3ccccc3[nH]2)cc1OC returned TbPYK inhibitor 5% and Sm TGR block 2%.
CCc1nnc(SCc2nc(-c3ccccc3F)oc2C)c2cc3sccc3n12 was read as TbPYK inhibitor 0% and Sm TGR block 0%.
`CCc1c(C)c2ccc(OCC(N)=O)cc2oc1=O` gave LmPK inhibitor -7%, FBPA Giardia inh 3%, TbPYK inhibitor -4%, Sm TGR block 3%, CHX counter 20* and Shiga inhibitor 45.
For Cc1ccc2[nH]cc(C(c3ccccc3)c3ccc(C)s3)c2c1 (stereo not drawn) the results were TbPYK inhibitor -12% and Sm TGR block -4%.
For CC(=O)N/C(N)=N/c1nc2cc(C)ccc2o1 the results were LmPK inhibitor -5%, FBPA Giardia inh -9%, TbPYK inhibitor -3%, Sm TGR block 0%, CHX counter 37* and Shiga inhibitor 63*.
`Cc1ccc(S(=O)(=O)N(C)CC(=O)N(C)Cc2cccs2)cc1` gave TbPYK inhibitor -2%.
CC(=O)c1ccc(Nc2nc3ccc(C)cc3n3cnnc23)cc1 was read as LmPK inhibitor 5%, FBPA Giardia inh 3%, TbPYK inhibitor 10%, Sm TGR block 1%, CHX counter 17* and Shiga inhibitor 28.
Screening O=C(Nc1ccccc1)c1cnc2ccccc2n1 returned LmPK inhibitor -9%, FBPA Giardia inh 3%, TbPYK inhibitor -3%, Sm TGR block 3%, CHX counter 40* and Shiga inhibitor 60*.
O=C(Nc1ccccc1C(=O)N/N=C/c1ccco1)c1ccc(Cl)cc1 was read as LmPK inhibitor -16%, FBPA Giardia inh 11%, TbPYK inhibitor -12%, Sm TGR block -11%, CHX counter 19* and Shiga inhibitor 76*.
For CC(=O)NC(c1ccc(C(C)C)cc1)c1ccc2cccnc2c1O (stereo not drawn) the results were LmPK inhibitor 1%, FBPA Giardia inh 16%, TbPYK inhibitor -12%, Sm TGR block 0%, CHX counter 3 and Shiga inhibitor -11.
For CN(C)C(=O)C#Cc1ccccc1 the results were LmPK inhibitor 2%, FBPA Giardia inh 2%, TbPYK inhibitor 6%, Sm TGR block -7%, CHX counter -4 and Shiga inhibitor 2.
`CCOC(=O)Cn1nc(-c2ccc(C)cc2)ccc1=O` gave LmPK inhibitor 1%, FBPA Giardia inh -4%, TbPYK inhibitor 1%, Sm TGR block inconclusive, CHX counter 19* and Shiga inhibitor 28*.
`CCOc1ccc(C(=O)Nc2nnc(SCc3cc(=O)c4cc(C)ccc4[nH]3)s2)cc1` gave TbPYK inhibitor -7% and Sm TGR block 6%.
For CN(C)Cc1c(O)ccc2c(=O)c(-c3ccc(Cl)cc3)coc12 the results were LmPK inhibitor -3%, FBPA Giardia inh 4%, TbPYK inhibitor -8%, Sm TGR block 0%, CHX counter 14* and Shiga inhibitor 18.
